Experimental data: publication PMC12864922, “TDP-43 directly inhibits mRNA accumulation in neurites through modulation of mRNA stability”
Whole data set: some 9,900 sequences, median “r (bound/input frequency ratio)” near 0.7, cut for the highest 2% near 6.5. For the sample, the highest values were picked, then their nearest neighbours and some sequences at random.

B1: ENSMUSG00000058297.485|Spock2 (ssRNA)
RNA: GGGAGUUCUACAGUCCGACGAUCGCUUCGAUAUCCGCAUGCUACUGGAGCUGCCCUACUAAGAGCCUCCUUAGCCCUGGGUGCUGGGAAGGAUGGUGUACGUUGGGGAAGUUUGAGGUUGGAGAGAGUAAAUGUGCCUUGAGAGACCACUCAGAGGUCCCAGGAGGAACGGGGGCGGGGCUUAGCCUGGGAGUUCUGGCAGGAGGCAAAGUUGGUGAGAGUCCUGGGACAUCUUACCCCCAGUGUUCCACAGGAGUCGUGACCACGUGUGAUGGGUGGGCACAGGUCUGCCUUGCUCCAGCCCCUCUUGCGGUCGCACUAGUGUGGAAUUCUCGGGUGUCAAGG
B2: ENSMUSG00000004113.268|Cacna1b (ssRNA)
RNA: GGGAGUUCUACAGUCCGACGAUCGCUUCGAUAUCCGCAUGCUACGUGUUACAAGAAACUGGCAGGAAGGAAAUGGCCCUGGAACAGGCCAGGUGCCUAGAGCUAAGUCAGGCCCCUGGCUUAGCACUAGAAAAAAUAAAACCUCAUGGCUGCUUUGCAAAGGGAAAACCCAUGCUCAGGAAGGUGUUCAGUGUGCACAGAUAGCUGGGAGGCCACGAGAGAAAGGUUGCACACAGACAGGCAGGCACUCCUUGGUGUGGUCUCUCUGUUUUGAAACUUCUGAUGACUUCUUGGUGGCUUGUUGCUCUUGCGGUCGCACUAGUGUGGAAUUCUCGGGUGUCAAGG
B3: ENSMUSG00000029028.187|Lrrc47|67:71 (ssRNA)
RNA: GGGAGUUCUACAGUCCGACGAUCGCUUCGAUAUCCGCAUGCUAGUCAGCGUGUCCCACUAUUCAUGUCCCAUCUCUGUGCAUCCUGACUGCGCACAUCCCAUCUCCGCAACACAACGCAUCUGUACCAGCACACAGCUGCCAUCCCUCGAGCCACAGUGCCUGGUCCUAAGGACCCAGCAGCUGCACAGAGGACUUGGUGGCCCCGUGCCUUGCCAUCUGGCUGAGAAGAGAACCAGACCCUCAGCCUUCCCCCUCGACACCUUCUCGUUGGUGACCUCUGACCUUAAAGGACCAUUUCUACCCUCUUGCGGUCGCACUAGUGUGGAAUUCUCGGGUGUCAAGG
B4: ENSMUSG00000061578.966|Ksr2 (ssRNA)
RNA: GGGAGUUCUACAGUCCGACGAUCGCUUCGAUAUCCGCAUGCUAGCCCUGGAUGUGACUAUAUGUGCUGAGAAGGGAAGGUAGUUUUCCCCCAGAAAGUCCCUUCUAAUAAACAUUGAUGACUUUAGAAUCCAUGACUCAGAAUUUUCCAGAGACCCAAUCCCUCGGGGUCCACUUAGUGAUGGGACCAUACAAGAGUUUAUUUCCAAUUAGAGAAUUGGGUCAACUGGGAAAGGCUUCUUUCCUGGUAACCCUGCUACUGAUACUAUGUUGAAACAGGAAUCGACUCUAACUGCUUUUUGGCCCUCUUGCGGUCGCACUAGUGUGGAAUUCUCGGGUGUCAAGG

The binders below were run against TDP-43 (Homo sapiens, UniProt Q13148 1-414) (assay: RNA Bind-n-Seq with designed 260-mer pool; 25 mM Tris-HCl, 150 mM KCl, 3 mM MgCl2, BSA (printed 500 mg/mL), 20 units/mL SUPERase IN; pH not stated; 500 nM RNA pool, 1 h, 4 C; TDP-43 5, 50, 500 nM; high values mean tight binding). Details: protein: recombinant; tags: SBP (GST cleaved off with PreScission; pGEX-GST-SBP).
Sequence of TDP-43 (Q13148 whole entry): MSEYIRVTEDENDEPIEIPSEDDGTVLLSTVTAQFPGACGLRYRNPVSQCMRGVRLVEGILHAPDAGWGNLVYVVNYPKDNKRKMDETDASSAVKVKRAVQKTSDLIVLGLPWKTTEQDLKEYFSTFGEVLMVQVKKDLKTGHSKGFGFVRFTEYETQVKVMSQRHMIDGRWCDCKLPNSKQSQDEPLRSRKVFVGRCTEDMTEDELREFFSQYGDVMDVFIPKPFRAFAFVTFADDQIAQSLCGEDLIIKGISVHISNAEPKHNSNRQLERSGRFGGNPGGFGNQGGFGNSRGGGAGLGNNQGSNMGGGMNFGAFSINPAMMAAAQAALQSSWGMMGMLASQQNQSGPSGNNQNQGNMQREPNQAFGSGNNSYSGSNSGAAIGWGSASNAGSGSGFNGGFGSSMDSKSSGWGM
Method in brief: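 The incubation lasted 1 h at 4 °C and used 500 nM of an in vitro-transcribed 260-nt 3′ UTR oligo pool with recombinant SBP-tagged TDP-43 at 5, 50 or 500 nM immobilized on streptavidin beads. It took place in 25 mM Tris-HCl, 150 mM KCl, 3 mM MgCl2, BSA and SUPERase IN. Bound RNA was washed, eluted with biotin, converted to cDNA, PCR-amplified and sequenced to give R, each oligo's normalized abundance in the bound sample divided by that in input. Two independent protein batches provided the duplicates.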
In the case of B1, the binding signal is reported as 5.55 R (bound/input frequency ratio). In the case of B2, the binding signal is reported as 0.57 R (bound/input frequency ratio). In the case of B3, the binding signal is reported as 1.42 R (bound/input frequency ratio). In the case of B4, the binding signal is reported as 0.302 R (bound/input frequency ratio).
